Screens (PubChem)
Mtb bLac sens: beta-lactam sensitization of Mtb H37Rv, H37Rv; inhibition, % at 25 µM; M. tuberculosis H37Rv growth with meropenem, percent inhibition; 0.27% of 330,000 active; call rule not given here;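 note: growth measured after seven days incubation then overnight dye step; 0% = bacteria only wells and 100% = bacteria with antibiotic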
FBA Mtb inh: Mtb FBA enzyme inhibitors, primary screen, biochemical, fluorescence, strain H37Rv | Fructose-bisphosphate aldolase (Mycobacterium tuberculosis (strain ATCC 25618 / H37Rv)), … | purified M. tuberculosis FBA, fluorescence read-out | inhibition, % at 1 µM | 2.3% of 360,000 active | AID 588726, 2011;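 note: 0% = vehicle and 100% = reference inhibitor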
RecA intein inh: Mtb RecA intein splicing inhibitors, primary screen, biochemical, fluorescence, HTS. Protein RecA (Mycobacterium tuberculosis (strain ATCC 25618 / H37Rv)), P9WHJ3. inhibition, % (no concentration beside the values). 0.75% of 290,000 active. cell-free RecA intein splicing; in the data active = inhibition above about 30%;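 note: 0% = vehicle wells and 100% = reference inhibitor control wells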
GDH-TPI counter-1: GDH-TPI coupling enzyme inhibitors, primary screen, artefact control for M. tuberculosis FBA inhibitor project, biochemical, absorbance, full deck. 1.2% of 360,000 active. GDH-TPI coupled enzyme counterscreen, NADH absorbance. inhibition, % at 4.8 µM; in the data active = inhibition above about 30%;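 note: 0% = DMSO wells and 100% = wells lacking the enzyme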
Rv3671c protease: Rv3671c serine protease inhibitors, primary screen, biochemical, fluorescence polarization, M. tuberculosis H37Rv; P9WHR9; inhibition, % at 5.96 µM; 0.048% of 320,000 active; in the data active = inhibition above about 38%;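 note: extracellular domain of Rv3671c used as enzyme; 0% = enzyme with DMSO and 100% = no enzyme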
Mtb UGM inh: M. tuberculosis UGM enzyme inhibitors, primary screen, biochemical, fluorescence polarization, single point | 0.06% of 320,000 active | AID 504406, 2011 | inhibition, % at 10 µM | purified UGM, fluorescence polarization probe displacement; in the data active = inhibition above about 10%, passing the limit was not always enough
Target sequence (P9WIQ1 whole entry, looked up): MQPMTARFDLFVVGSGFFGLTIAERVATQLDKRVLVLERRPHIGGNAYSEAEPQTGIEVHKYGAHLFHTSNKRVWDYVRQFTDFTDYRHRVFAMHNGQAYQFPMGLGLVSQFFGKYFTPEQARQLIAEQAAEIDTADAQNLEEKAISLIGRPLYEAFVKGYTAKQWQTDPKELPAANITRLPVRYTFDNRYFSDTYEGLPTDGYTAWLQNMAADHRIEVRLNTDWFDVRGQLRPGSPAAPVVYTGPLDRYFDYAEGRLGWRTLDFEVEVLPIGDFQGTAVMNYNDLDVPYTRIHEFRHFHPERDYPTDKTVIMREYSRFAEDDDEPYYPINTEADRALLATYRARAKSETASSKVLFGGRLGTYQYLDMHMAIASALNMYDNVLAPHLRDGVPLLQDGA
Mtb FBA confirm: M. tuberculosis aldolase blockers, biochemical, fluorescence, strain H37Rv, confirmation | shares compounds with FBA Mtb inh | purified M. tuberculosis FBA, fluorescence read-out | inhibition, % at 1 µM | 78% of 5,600 active | AID 651616, 2012;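 note: 0% = vehicle wells and 100% = reference inhibitor wells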
GDH-TPI counter-2: GDH-TPI coupling enzyme inhibitors, artefact control for M. tuberculosis FBA inhibitor project, biochemical, fluorescence, high throughput. shares compounds with FBA Mtb inh. GDH-TPI coupled enzyme counterscreen. inhibition, % at 1 µM. 81% of 5,600 active; in the data active = inhibition above about 10%
* marks the source's active call; other numbers are inactive results. Only some compounds are listed: those with a hit (about 4% of all), similar ones and a draw of the others. Cut-off read from the data, not from the text of the source, unless noted: active = inhibition above about 27%; inactive = the rest.

Results for CCCN(CCC)CCCNC(=O)c1cc2c(=O)n(CC)c3ccccc3c2s1 ?
Mtb bLac sens: 0; FBA Mtb inh: 27*; RecA intein inh: 2; GDH-TPI counter-1: 17; Rv3671c protease: 5; Mtb UGM inh: 1; Mtb FBA confirm: active; GDH-TPI counter-2: active

How did O=c1oc2cc(Oc3ccc(C(F)(F)F)cc3[N+](=O)[O-])ccc2c2c1CCC2 do in these assays?
Mtb bLac sens: 6; FBA Mtb inh: 11; RecA intein inh: -4; GDH-TPI counter-1: 7; Rv3671c protease: -6; Mtb UGM inh: -1

How did COC(=O)[C@]1(C)N[C@H](CN(C)S(=O)(=O)c2ccc(C(F)(F)F)cc2)[C@@H]2C(=O)N(C)C(=O)[C@@H]21 do in these assays?
Mtb bLac sens: 0; FBA Mtb inh: 9; GDH-TPI counter-1: 3; Rv3671c protease: -4

What do the screens show for `CCCOC(=O)c1cc(-c2ccc(C=O)o2)ccc1Cl`?
Mtb bLac sens: 31; FBA Mtb inh: 97*; RecA intein inh: 2; GDH-TPI counter-1: 28; Rv3671c protease: -1; Mtb UGM inh: -1; Mtb FBA confirm: 7; GDH-TPI counter-2: -5

Results for CCCc1cc(=O)oc2cc(C)cc(OC(C)C(=O)NCCCN3CCOCC3)c12 (stereo not given) ?
Mtb bLac sens: -11; FBA Mtb inh: 80*; RecA intein inh: -3; GDH-TPI counter-1: 11; Rv3671c protease: -2; Mtb UGM inh: 3; Mtb FBA confirm: -4; GDH-TPI counter-2: -2

What do the screens show for `Cc1cnc(N)c2c(=O)oc3ccccc3c12`?
Mtb bLac sens: -6; FBA Mtb inh: 61*; RecA intein inh: -1; GDH-TPI counter-1: 0; Rv3671c protease: 8; Mtb UGM inh: 0; Mtb FBA confirm: active; GDH-TPI counter-2: active

How did Cc1cccc(NS(=O)(=O)c2ccc(C(=O)N3CCCCCC3)cc2)c1C do in these assays?
Mtb bLac sens: 4; FBA Mtb inh: -1; RecA intein inh: -1; GDH-TPI counter-1: 0; Rv3671c protease: -8; Mtb UGM inh: -2

Results for CC(NC(=O)c1ccco1)C(=O)N1CCN(C(c2ccccc2)c2ccccc2)CC1 (stereo not given) ?
Mtb bLac sens: 7; FBA Mtb inh: -3; RecA intein inh: 6; GDH-TPI counter-1: -8; Rv3671c protease: 4; Mtb UGM inh: -2

What do the screens show for `CCOC(=O)c1cc2c(=O)n3ccccc3nc2n(C(C)C)c1=NC(=O)c1c(-c2ccccc2Cl)noc1C`?
Mtb bLac sens: 6; FBA Mtb inh: 18; RecA intein inh: -9; GDH-TPI counter-1: -1; Rv3671c protease: -2; Mtb UGM inh: 1

Results for COCCCN1CN(S(=O)(=O)c2ccc(C)cc2C)c2nc3ccccc3nc21 ?
Mtb bLac sens: 19; FBA Mtb inh: 28*; RecA intein inh: 0; GDH-TPI counter-1: 32*; Rv3671c protease: 0; Mtb UGM inh: 0; Mtb FBA confirm: 71*; GDH-TPI counter-2: 69*

Results for CC(=O)c1sc(NC(=O)C2COc3ccccc3O2)nc1C (stereo not given) ?
Mtb bLac sens: 0; FBA Mtb inh: 5; RecA intein inh: 0; GDH-TPI counter-1: 17; Rv3671c protease: 2; Mtb UGM inh: 0

How did CCOC(=O)c1cc2c(=O)n3cccc(C)c3nc2n(Cc2ccco2)c1=NC(=O)c1cccnc1 do in these assays?
FBA Mtb inh: 106*; GDH-TPI counter-1: 20; Mtb FBA confirm: 31*; GDH-TPI counter-2: 35*

How did CC1=CC(c2ccccc2)n2nc(NC(=O)CCCC(=O)O)nc2N1 (stereo not given) do in these assays?
Mtb bLac sens: -4; FBA Mtb inh: 62*; RecA intein inh: -7; GDH-TPI counter-1: -5; Rv3671c protease: -4; Mtb UGM inh: -1; Mtb FBA confirm: 83*; GDH-TPI counter-2: 73*

Results for COc1ccc(-c2cn(Cc3ccc(C(=O)NCc4ccc(C)cc4)cc3)c(C(C)N)n2)cc1 (stereo not given) ?
Mtb bLac sens: 98; FBA Mtb inh: 3; RecA intein inh: 4; GDH-TPI counter-1: -13; Rv3671c protease: -4; Mtb UGM inh: 0

Results for Cc1ccnc(SCc2cn3c(C)cc(C)nc3n2)n1 ?
Mtb bLac sens: -5; FBA Mtb inh: 100*; RecA intein inh: -2; GDH-TPI counter-1: -5; Rv3671c protease: -9; Mtb UGM inh: -4; Mtb FBA confirm: 46*; GDH-TPI counter-2: 48*

Results for COc1ccc(-n2c(SC)nc3sc4c(c3c2=O)CCN(C)C4)cc1 ?
FBA Mtb inh: 11; RecA intein inh: -9; GDH-TPI counter-1: 26

What do the screens show for `CCOC(=O)c1ccc(NC(=O)NCCc2cnc[nH]2)cc1`?
Mtb bLac sens: -14; FBA Mtb inh: 0; RecA intein inh: 1; GDH-TPI counter-1: 16; Rv3671c protease: -6; Mtb UGM inh: 0

Results for COc1ccc(C2CC(=O)Oc3c2c(=O)n(C)c2ccccc32)c(OC)c1OC (stereo not given) ?
Mtb bLac sens: -3; FBA Mtb inh: 37*; RecA intein inh: -5; GDH-TPI counter-1: 3; Rv3671c protease: 4; Mtb UGM inh: -2; Mtb FBA confirm: -21; GDH-TPI counter-2: -19

Results for CC(C)(C)c1ccc(/C=N/NC(=S)Nc2cccnc2)cc1 ?
Mtb bLac sens: -3; RecA intein inh: -6; Rv3671c protease: -4; Mtb UGM inh: 1

Results for COc1ccc(OCC(=O)N2CCN(C(=O)c3ccc(F)cc3)CC2)cc1 ?
Mtb bLac sens: -8; FBA Mtb inh: -1; RecA intein inh: 0; GDH-TPI counter-1: -1; Rv3671c protease: 2; Mtb UGM inh: -1

What do the screens show for `C#CCOc1ccc(C2C3=C(CC(C)(C)CC3=O)N(CC(=O)O)C3=C2C(=O)CC(C)(C)C3)cc1`?
Mtb bLac sens: -8; FBA Mtb inh: 92*; RecA intein inh: -415; GDH-TPI counter-1: 1; Rv3671c protease: -10; Mtb UGM inh: 3; Mtb FBA confirm: 8; GDH-TPI counter-2: -6

Results for CC1=C(C(=O)N(C)C)CC(CC(=O)NCc2cccs2)C(=O)N1CCCN1CCCC1=O (stereo not given) ?
FBA Mtb inh: 2; GDH-TPI counter-1: 4

How did COc1ccc(CCC(=O)NCC23CC4CC(CC(C4)C2)C3)cc1 do in these assays?
Mtb bLac sens: 4; FBA Mtb inh: 0; RecA intein inh: 4; GDH-TPI counter-1: -2; Rv3671c protease: -11; Mtb UGM inh: 2

Results for C[C@]12c3[nH]c4cc(-c5ccco5)ccc4c3CCN1C(=O)[C@@H](CC(=O)NCc1ccco1)C[C@@H]2C(=O)N1CCOCC1 ?
FBA Mtb inh: 31*; GDH-TPI counter-1: 7; Mtb FBA confirm: 174*; GDH-TPI counter-2: 148*

Results for Cn1c(=O)c2cc(NC(=S)NCc3ccccc3F)ccc2n1Cc1ccc(F)cc1 ?
FBA Mtb inh: 12; GDH-TPI counter-1: 9
